Several values for one entry are separate records, joined by “and”; a condition that tells them apart may be missing. Equal entries are not always repeated. Inconclusive results are not listed. Activity calls are given as the source filed them. Unless noted, calls follow the shape of the dose curve; as a rule, active = well fitted curve in the direction sought with a large enough effect; inconclusive = small, poorly fitted or top-dose-only effect, or another doubt; inactive = no such curve, though single readings can be large; an effect the other way counts as inactive or inconclusive.
Tests used:
[1] = biological target: Mitogen-activated protein kinase 10 (Mus musculus) (UniProt Q61831); test: JNK3 AlphaScreen Assay (AID 530; active = well fitted curve in either direction with a large enough effect, not every such curve was filed as active;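 also: kinase came from lysate of stimulated human HepG2 cells; signal reports phosphorylation of biotinylated GST-cJun 1-79 at Ser73 with 10 µM ATP; % is scaled to controls: 0 for no effect and ±100 for the full control effect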)
Outline: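 Kinase buffer: 20 mM Tris-HCl pH 7.6, 10 mM MgCl2, 1 mM DTT, 0.1 mM Na3VO4, 0.01% Tween-20; ATP 10 uM. Substrate biotin-GST-cJun(1-79), enzyme from activated HepG2 lysates. Detection by Ser73 phospho-antibody AlphaScreen.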

[2] = Cell Viability - N2a (AID 540); conditions: N2a mouse neuroblastoma cell viability; at 92.2 µM (top of the series);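 also: cells exposed to compound for 40 h at 37 °C; plate controls were DMSO alone for no effect and tamoxifen control for full effect; nearly all actives have a fitted effect of over 45% in size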
Outline: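 In this qHTS cytotoxicity screen, ATP-dependent luciferase luminescence reports viable N2a cells after a 40 hr compound exposure in complete culture medium. Potencies are AC50 values from standard Hill equation fits.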

[3] = Cell Viability - NIH 3T3 (AID 541); conditions: NIH 3T3 cell viability, qHTS; activity change, negative = cytotoxicity: at 92.2 µM (top of the series);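 also: cells exposed to compound for 40 hours; plate controls were DMSO alone for no effect and tamoxifen positive control for full effect; nearly all actives have a fitted effect of over 25% in size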
Outline: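 In this cytotoxicity screen, acute toxicity is scored as an ATP drop measured by CellTiter-Glo in NIH 3T3 fibroblasts following a 40 hr, 37 °C incubation with compound.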

[4] = Cell Viability - HUV-EC-C (AID 542);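 also: cells exposed to compound for 40 hours; % is scaled to controls: 0 for no effect and ±100 for the full control effect; nearly all actives have a fitted effect of over 35% in size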
Outline: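 Concentration-dependent ATP loss in HUV-EC-C cells is the measure. Exposure lasts 40 hr at 37 °C; luminescence follows CellTiter-Glo addition, and Hill fits give AC50.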

[5] = Cell Viability - H-4-II-E (AID 543);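 also: cells exposed to compound for 40 hours; % is scaled to controls: 0 for no effect and ±100 for the full control effect; nearly all actives have a fitted effect of over 35% in size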
Outline: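 AC50 from Hill-modelled qHTS concentration-response curves. H-4-II-E rat hepatoma cells in complete medium, 40 hr exposure at 37 °C, viability by CellTiter-Glo ATP luminescence.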

[6] = Cell Viability - SH-SY5Y (AID 544); conditions: SH-SY5Y neuroblastoma cell viability; viability change, negative = cytotoxic: at 92.2 µM (top of the series);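 also: cells exposed to compound for 40 hours; 0% = DMSO alone and -100% = 100 µM tamoxifen; nearly all actives have a fitted effect of over 55% in size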
Outline: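 Quantitative HTS in SH-SY5Y neuroblastoma cells, 40 hr treatment at 37 °C, ATP content by luciferase luminescence; AC50 from Hill fits.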

[7] = Cell Viability - Renal Proximal Tubule (AID 545); conditions: renal proximal tubule cells viability; at 91.7 µM (top of the series) unless noted;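 also: cells exposed to compound for 40 hours; 0% = DMSO only and -100% = 100 µM tamoxifen; nearly all actives have a fitted effect of over 40% in size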
Outline: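 Rat kidney proximal tubule cells, freshly isolated; 1000 cells/well, 5 hr settle, compound 40 hr 37 °C. CellTiter-Glo 20 min RT, luminescence read. AC50 by standard Hill fit.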

[8] = biological target: Glucocorticoid receptor (Homo sapiens) (UniProt P04150); test: GR-GFP Redistribution (AID 450;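 active = compounds whose dose series gives a full or clear partial fitted curve of increased nuclear translocation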; also: potency is read from the fitted curve at half-maximal effect); conditions: U2OS GR-GFP nuclear translocation, laser cytometry, 2 h
[9] = biological target: Glucocorticoid receptor (Homo sapiens) (UniProt P04150); test: GR-EFC Redistribution (AID 451; calls by dose curve; also: potency is read from the fitted curve at half-maximal effect); conditions: CHO-K1 GR-EFC translocation, beta-gal luminescence, 2 h
Outline: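 Translocation of GR-ED fusion to nuclear EA restores b-gal, read by luminescence after 1 h room-temperature detection. Engineered CHO-K1 biosensor cells, 1,000/well, exposed 2 h at 37 C to titrations up to 46 uM final.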

[10] = Stat Signaling Pathway (AID 446; active = well fitted curve in either direction with a large enough effect, not every such curve was filed as active;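 also: ME-180 cervical cancer cells given 40 pM IL-6 alongside compound; SIE-controlled beta-lactamase reporter measured as 460/530 nm FRET emission ratio; % is scaled to controls: 0 for no effect and ±100 for the full control effect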); conditions: ME-180 (cervical carcinoma) SIE beta-lactamase reporter, IL-6 stimulated, 5 h
Outline: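 Compound effects on IL-6-induced STAT reporter activity were measured in ME-180 cells. After overnight culture, cells were co-treated with 40 pM IL-6 for 5 hrs before beta-lactamase substrate loading at room temperature.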

Chain of Glucocorticoid receptor (Homo sapiens) (P04150 whole entry, looked up, the tested form may be a part): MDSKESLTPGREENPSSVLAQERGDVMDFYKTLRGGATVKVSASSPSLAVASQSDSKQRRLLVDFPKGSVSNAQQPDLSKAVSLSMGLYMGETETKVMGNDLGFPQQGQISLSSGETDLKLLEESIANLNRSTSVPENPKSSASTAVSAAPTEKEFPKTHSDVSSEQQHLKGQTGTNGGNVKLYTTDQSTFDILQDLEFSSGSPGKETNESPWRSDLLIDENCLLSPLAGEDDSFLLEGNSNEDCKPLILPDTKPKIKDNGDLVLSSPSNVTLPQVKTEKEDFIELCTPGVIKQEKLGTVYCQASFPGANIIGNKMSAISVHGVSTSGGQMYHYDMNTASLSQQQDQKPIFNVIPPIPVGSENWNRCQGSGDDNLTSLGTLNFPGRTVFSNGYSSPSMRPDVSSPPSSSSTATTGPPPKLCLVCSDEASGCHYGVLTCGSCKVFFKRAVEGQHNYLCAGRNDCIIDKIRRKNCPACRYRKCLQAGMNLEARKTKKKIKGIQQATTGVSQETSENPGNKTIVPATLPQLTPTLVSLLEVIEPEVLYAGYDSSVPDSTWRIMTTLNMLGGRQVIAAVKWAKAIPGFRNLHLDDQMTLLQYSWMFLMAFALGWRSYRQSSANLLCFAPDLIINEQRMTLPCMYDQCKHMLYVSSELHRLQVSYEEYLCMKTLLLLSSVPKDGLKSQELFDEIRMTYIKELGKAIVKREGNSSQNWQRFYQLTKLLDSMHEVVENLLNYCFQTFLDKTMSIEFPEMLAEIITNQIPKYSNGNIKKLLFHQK

OCCOc1ccccc1
inactive: outcome [1] | activity change, negative = cytotoxicity [2] -13.3% | activity change, negative = cytotoxicity [3] -18.9% | outcome [4] | Potency [5] | viability change, negative = cytotoxic [6] -18.2% | activity change, negative = cytotoxicity [7] -6.83%

Oc1ccccc1-c1ccccc1
inactive: outcome [1] | activity change, negative = cytotoxicity [2] -8.25% | activity change, negative = cytotoxicity [3] -15.3% | outcome [4] | Potency [5] | viability change, negative = cytotoxic [6] -9.19% | activity change, negative = cytotoxicity [7] -16.3% [at 91.7 µM, primary cells of rat origin]

O=c1[nH]c2ccccc2n1C1CCN(CCCC(c2ccc(F)cc2)c2ccc(F)cc2)CC1
inactive: Potency [8] > 46 µM and > 20.6 µM | Potency [9] > 46 µM and > 20.6 µM | outcome [1]

Oc1ccc(Cl)cc1Cc1ccccc1
inactive: outcome [1] | activity change, negative = cytotoxicity [3] -0.588% | outcome [4] | Potency [5] | activity change, negative = cytotoxicity [7] -8.93%

COC1(CS(=O)c2ccccc2)CCN(CCc2c[nH]c3ccc(F)cc23)CC1 (stereo unspecified)
inactive: Potency [8] > 46 µM | Potency [9] > 46 µM | outcome [1]

CCCN1CCC[C@@H]2Cc3nc(N)ncc3C[C@H]21
inactive: activity, negative = inhibition ([10]; at 38 µM (top of the series)) -19.8% | outcome [1]

CCCC(C)(COC(N)=O)COC(=O)NC(C)C (stereo unspecified)
inactive: activity, negative = inhibition ([10]; at 17.2 µM (top of the series)) 5.53% | outcome [1] | activity change, negative = cytotoxicity [2] 4.75% | activity change, negative = cytotoxicity [3] -2.14% | outcome [4] | Potency [5] | viability change, negative = cytotoxic [6] 1.5% | activity change, negative = cytotoxicity [7] 4.58%

c1ccc2c(c1)Nc1ccccc1S2
inactive: outcome [1] | activity change, negative = cytotoxicity [2] -21.6% | activity change, negative = cytotoxicity [3] -26.2% | outcome [4] | Potency [5] | viability change, negative = cytotoxic [6] -26% | activity change, negative = cytotoxicity [7] -25%

O=[N+]([O-])c1cc([As](=O)(O)O)ccc1O
inactive: activity, negative = inhibition ([10]; at 17.2 µM (top of the series)) 10.9% | Potency [8] > 20.6 µM | Potency [9] > 20.6 µM | outcome [1]

Reference: PubChem BioAssay (NCATS)
